Assay results from PubChem BioAssay (NCATS).
Results filed as inconclusive are left out. The source made the active and inactive calls. The call rests on the fitted dose curve; in most records, active means well fitted activation curve with a large enough effect; inconclusive means small, poorly fitted or top-dose-only effect; inactive means no such curve, though single readings can be large or run the other way.

These compounds were tested against Rap guanine nucleotide exchange factor 4 (Homo sapiens) (UniProt Q8WZA2) (assay: Confirmatory qHTS for agonist of cAMP-regulated guanine nucleotide exchange factor 4 (EPAC2) (AID 1645884;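 further: nucleotide exchange releases bodipy-GDP from Rap1 and this lowers its fluorescence; nearly all actives have a fitted effect of over 65% in size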)). Conditions: EPAC2 GEF activity, Rap1B-BODIPY-GDP fluorescence; series mostly up to 154 µM; activation: at the top concentration.
Rap guanine nucleotide exchange factor 4 (Homo sapiens), sequence (Q8WZA2 whole entry, looked up): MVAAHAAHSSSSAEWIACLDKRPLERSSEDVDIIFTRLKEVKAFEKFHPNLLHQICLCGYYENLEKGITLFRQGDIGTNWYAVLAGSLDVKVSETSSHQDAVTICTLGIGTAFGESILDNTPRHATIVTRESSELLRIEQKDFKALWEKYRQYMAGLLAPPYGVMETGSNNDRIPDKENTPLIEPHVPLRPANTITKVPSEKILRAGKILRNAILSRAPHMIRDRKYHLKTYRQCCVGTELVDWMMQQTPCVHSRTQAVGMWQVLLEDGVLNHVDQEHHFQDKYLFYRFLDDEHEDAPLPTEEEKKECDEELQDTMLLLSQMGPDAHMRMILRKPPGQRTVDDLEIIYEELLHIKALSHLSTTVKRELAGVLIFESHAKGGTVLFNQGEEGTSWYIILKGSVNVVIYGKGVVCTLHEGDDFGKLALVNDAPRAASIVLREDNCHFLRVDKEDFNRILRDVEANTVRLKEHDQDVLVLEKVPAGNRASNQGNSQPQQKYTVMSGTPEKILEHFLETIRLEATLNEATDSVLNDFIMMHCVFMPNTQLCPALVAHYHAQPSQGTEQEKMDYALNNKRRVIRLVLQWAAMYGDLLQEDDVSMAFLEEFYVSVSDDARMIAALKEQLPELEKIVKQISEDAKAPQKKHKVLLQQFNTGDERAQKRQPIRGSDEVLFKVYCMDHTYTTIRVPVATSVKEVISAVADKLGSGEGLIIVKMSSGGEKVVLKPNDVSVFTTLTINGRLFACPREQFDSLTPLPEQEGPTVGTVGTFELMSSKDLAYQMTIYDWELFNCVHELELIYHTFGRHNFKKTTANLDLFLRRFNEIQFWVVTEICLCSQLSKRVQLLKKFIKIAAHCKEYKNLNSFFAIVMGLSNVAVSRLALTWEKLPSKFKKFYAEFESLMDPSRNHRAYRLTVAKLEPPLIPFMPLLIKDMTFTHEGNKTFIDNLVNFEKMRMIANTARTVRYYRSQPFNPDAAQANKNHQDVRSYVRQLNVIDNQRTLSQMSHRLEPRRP
On the % scale 0 is the no-effect control and ±100 the full control effect.

activation, inactive:
O=C1Nc2ccccc2Nc2ncccc21 -4.86% [at 17.1 µM, percent relative to cAMP agonist control]
O=C(NN1C(=O)/C(=C/c2ccc(O)c(O)c2)SC1=S)c1ccccc1 7.5%
CCc1ccc(NC(=O)CSc2nnc(Cc3cccn3C)n2-c2ccc(OC)cc2)cc1 15.3% [at 17.1 µM, percent relative to cAMP agonist control]
CCOC(=O)C1C(=O)C=C(c2ccccc2)CC1c1ccccc1 (configuration not stated) 12.3% [at 17.1 µM, percent relative to cAMP agonist control]
CCCN1C(=O)c2ccccc2NC1c1ccc(OC)cc1OC (configuration not stated) 10%
CCOc1ccc(NCc2nc3ccccc3n2CCOc2ccccc2)cc1 16.9% [at 17.1 µM, percent relative to cAMP agonist control]
O=C(N/N=C\c1cc([N+](=O)[O-])ccc1N1CCCC1)c1ccccn1 3.56% [at 17.1 µM, percent relative to cAMP agonist control]
CN(C)C(=O)c1cccc(-c2cnc3c(NC=O)cc(-c4ccc(F)cc4)cn23)c1 3.65%
CCc1ccc(Nc2n[n+](-c3ccccc3)c(-c3cc(OC)c(OC)cc3Br)s2)cc1 -4.16%
S=C(NCCCN1CCOCC1)Nc1cccc(-c2nnc3n2CCCCC3)c1 8.74%
CCOc1ccc(/C(C)=N/NC(=O)C(OC)c2ccccc2)cc1 (configuration not stated) 7.87%
Oc1ccc(N=Cc2c(O)ccc3ccccc23)cc1 11.7% [at 17.1 µM, percent relative to cAMP agonist control]
